From PubChem BioAssay
FGF22 binding = shifts melting point of recombinant human FGF22 | activity (Tm shift, normalised), % at 9.99 µM | AID 651658 | recombinant FGF22 thermal shift, SYPRO orange fluorescence; percent of sucrose octasulfate shift, DMSO zero | 340,000 tested, 1.5% active;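 active = mean Tm shift, scaled 0 neutral to 100 positive control, at about 1.3% or above, every replicate too, limit read from the data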
Target sequence (Q9HCT0 whole entry, looked up): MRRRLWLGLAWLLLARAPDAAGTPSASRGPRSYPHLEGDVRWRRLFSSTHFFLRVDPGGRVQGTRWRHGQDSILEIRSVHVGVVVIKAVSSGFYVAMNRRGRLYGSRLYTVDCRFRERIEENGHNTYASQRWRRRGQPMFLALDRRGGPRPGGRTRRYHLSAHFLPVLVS
F508del corr = correctors of CFTR F508del function in bronchial epithelial cells; CFBE cells, YFP halide quenching; stimulated with forskolin plus potentiator P3; % fluorescence drop versus neutral controls; activity (quench increase), % at 7.58 µM; 350,000 tested, 0.36% active; AID 720511;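 active = mean added fluorescence quench of at least 8% versus neutral control, with both replicates also reaching 8%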;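 note: cells transiently co-express mutant CFTR-F508del with the halide-sensitive YFP; corrector assay measuring rescue of mutant channel to the surface after 24 h compound exposure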
Vif inh = inhibitors of HIV Vif | inhibition, % at 7.49 µM | 340,000 tested, 0.35% active | HEK293T cells, Vif self-association by quenched fluorescence, imaging, 24 h; in the data active = inhibition above about 50%, passing the limit was not always enough
* marks the source's active call; other numbers are inactive results. Most compounds without a hit are left out; they make up all but 1.7% or so of the library.

For COc1ccc(NC(=O)/C(C#N)=C\c2ccc(N3CCOCC3)o2)cc1 the results were FGF22 binding 0 and F508del corr -2.
COC(=O)c1ccc(/C=C/c2c(-c3ccc(OC)cc3)oc3ccc(N4CCOCC4)cc23)cc1 was read as FGF22 binding 0, F508del corr 9.6* and Vif inh -3.
CCCn1nnc(NC(=O)C(c2ccccc2)c2ccccc2)n1 was read as Vif inh 50*.
`Cn1cc(CNCc2cnc3ccccn23)c(-c2ccc(Oc3ccccc3)cc2)n1` gave FGF22 binding 44*, F508del corr 6 and Vif inh -2.
For Cc1ccc(SC[C@H](C)CN2CC[C@H](C)CCC2=O)cc1 the results were FGF22 binding 0, F508del corr 1 and Vif inh 2.
Screening O=C(O)CCCC(=O)Nc1cccc([N+](=O)[O-])c1 returned FGF22 binding 43*, F508del corr 0 and Vif inh 10.
For O=C(O)CSc1ccc2ccccc2n1 the results were Vif inh 7.
`Nc1ncnc2c1ncn2[C@@H]1O[C@H](COS(=O)(=O)O)[C@@H](O)[C@H]1O` gave FGF22 binding 0, F508del corr -3 and Vif inh 1.
CN1C[C@@H]2[C@H](c3ccccc31)[C@H](CO)N2C(=O)C1CCOCC1 was read as FGF22 binding 0 and F508del corr 0.
Cc1ccc(C)c(NC(=O)CN(C)C(=O)c2ccc(S(=O)(=O)N(C)c3ccccc3)cc2)c1 was read as FGF22 binding 0, F508del corr 0 and Vif inh -4.
Screening Cc1ccc(Sc2ncccc2NC(=O)c2ccccc2Cl)cc1 returned FGF22 binding 0, F508del corr -2 and Vif inh 1.
For CCOC(=O)[C@@H]1[C@H]2COc3cc(OC)ccc3[C@@H]2N2C(=O)N(c3ccc(C)cc3)C(=O)[C@]12C the results were FGF22 binding 0, F508del corr 1 and Vif inh 6.
`CC1=C(C(=O)NC2CCCCC2C)C2(CCC(C)CC2)OC1=O` (stereo not drawn) gave FGF22 binding 0, F508del corr 9.9* and Vif inh 26.
Screening CN(C)C(=O)c1cccc(-c2ccc([C@@H]3[C@H]4CN(S(C)(=O)=O)CCCCN4[C@H]3CO)cc2)c1 returned FGF22 binding 0 and F508del corr 3.
For Cc1noc(C)c1S(=O)(=O)Nc1ccc2c(c1)C(=O)N([C@@H](C)CO)C[C@@H](C)[C@@H](CN(C)Cc1ccc(C(=O)O)cc1)OCCCC[C@H](C)O2 the results were FGF22 binding 1 and F508del corr 0.
Screening CN1CCS/C1=C/C=C1/SC(=S)N(Cc2ccccc2)C1=O returned FGF22 binding 0, F508del corr 0 and Vif inh 52*.
`Cc1noc(C)c1S(=O)(=O)Nc1ccc2c(c1)C(=O)N([C@H](C)CO)C[C@@H](C)[C@H](CN(C)Cc1ccc(C(=O)O)cc1)OCCCC[C@@H](C)O2` gave FGF22 binding 1 and F508del corr -1.
Screening C[C@@H]1CN([C@@H](C)CO)C(=O)Cc2cc(NC(=O)c3ccncc3)ccc2O[C@H]1CN(C)S(=O)(=O)c1cn(C)cn1 returned FGF22 binding 0 and F508del corr -2.
For CCC(=O)N1CCCCN2[C@@H](CO)[C@@H](c3ccc(C#Cc4ccccc4F)cc3)[C@@H]2C1 the results were FGF22 binding 1 and F508del corr 2.
N/C(=N\OC(=O)c1cccc2ccccc12)c1ccncc1 was read as FGF22 binding 0, F508del corr 2 and Vif inh -8.
For CNCC(=O)Nc1ccc(Cl)c(C(F)(F)F)c1 the results were FGF22 binding 43*, F508del corr -1 and Vif inh 12.
For Cc1nnc(SCC(=O)NNC(=O)c2ccco2)n1-c1ccccc1 the results were FGF22 binding 0, F508del corr -1 and Vif inh -2.
Screening Cc1ccc(/C=C/S(=O)(=O)NCC(=O)O)cc1 returned FGF22 binding 43*, F508del corr -3 and Vif inh 1.
Screening Cc1cc(C(=O)Nc2cccc3c2O[C@H](CN(C)S(=O)(=O)c2cn(C)cn2)[C@@H](C)CN([C@H](C)CO)C3=O)n(C)n1 returned FGF22 binding 1 and F508del corr 0.
Nc1ncnc2c1ncn2[C@@H]1O[C@H](CO)C[C@H]1O was read as FGF22 binding 0, F508del corr 0 and Vif inh 56*.
COc1ccc(C(NC(C)=O)c2cc(Cl)c3cccnc3c2O)cc1 (stereo not drawn) was read as FGF22 binding 0, F508del corr 6 and Vif inh 0.
Screening C[C@H]1CN([C@@H](C)CO)S(=O)(=O)c2ccc(/C=C/c3ccccc3)cc2O[C@H]1CN(C)C(=O)c1ccc2c(c1)OCO2 returned F508del corr -2.
For Cc1noc(C)c1S(=O)(=O)Nc1cccc2c1O[C@@H](CN(C)Cc1ccc(Cl)c(Cl)c1)[C@@H](C)CN([C@H](C)CO)C2=O the results were FGF22 binding 0 and F508del corr 0.
Screening CC(=O)Oc1ccc(N(C(C)=O)S(=O)(=O)c2ccccc2)c2ccccc12 returned FGF22 binding 0, F508del corr -2 and Vif inh 3.
`CC(C)NC(=O)Nc1ccc2c(c1)CC(=O)N([C@H](C)CO)C[C@@H](C)[C@H](CN(C)Cc1ccc(Cl)c(Cl)c1)O2` gave FGF22 binding 1 and F508del corr 1.
O=C(NC[C@@H]1CC[C@@H]2[C@@H](CN2S(=O)(=O)c2ccccc2)O1)NC1CCCCC1 was read as F508del corr 0.
CCOC(=O)c1cccc(NC(=O)Nc2ccc(OCC)cc2)c1 was read as FGF22 binding 43*, F508del corr -1 and Vif inh -13.
`CN(CC(=O)NCCc1ccc(S(N)(=O)=O)cc1)CC(=O)Nc1ccc(Cl)c(C(F)(F)F)c1` gave FGF22 binding 0, F508del corr 13* and Vif inh -11.
For O=C1/C(=C\c2ccc(O)cc2)SC(=S)N1Cc1ccccc1 the results were FGF22 binding 0, F508del corr 26* and Vif inh -2.
For COc1ccc(CCNC(=S)NCCc2c[nH]c3ccccc23)cc1 the results were FGF22 binding 1.4*, F508del corr 0 and Vif inh -5.
For COc1ccccc1-c1ccc2c(c1)O[C@@H](CN(C)C(=O)c1cccnc1)[C@H](C)CN([C@H](C)CO)S2(=O)=O the results were FGF22 binding 0 and F508del corr -1.
`COc1cccc(CN2CCN(C(=O)Nc3ccc([N+](=O)[O-])cc3)CC2)c1` gave FGF22 binding 43*, F508del corr 3 and Vif inh -5.
Screening Nc1ncnc2c1ncn2[C@@H]1O[C@H](COP(=O)(O)OP(=O)(O)OP(=O)(O)O)[C@@H](O)[C@H]1O returned FGF22 binding 0, F508del corr -2 and Vif inh -4.
Screening CN1[C@H](CO)[C@@H]2c3ccccc3N(C(=O)c3ccc(F)cc3)C[C@@H]21 returned FGF22 binding 0 and F508del corr -4.
For CC(C)CN(CC(C)C)C(=O)c1cccc(S(=O)(=O)N2CCc3ccccc32)c1 the results were FGF22 binding 44*, F508del corr -1 and Vif inh -5.
